The values that follow come from PubChem BioAssay (NCI).

Some test systems named below: NCI-H23 lung; NCI-H226 lung; NCI-H322M lung; HOP-62 NSCLC; NCI-H460 lung; HOP-92 NSCLC; NCI-H522 lung; A549/ATCC NSCLC; 786-0 renal; COLO 205 colon; DU-145 prostate; K-562 leukemia; MALME-3M melanoma; MDA-MB-231 breast; RXF 393 renal; SF-268 CNS; SF-295 CNS; UACC-257 melanoma; M14 melanoma; SF-539 CNS.
Common to all, as to assay: NCI-60 one-dose screen, 48 h (100 = growth as untreated, 0 = no growth, -100 = all killed)
Common to all, as to conditions: 10 µM

This is part of a sample that, as a whole, favours compounds with a hit. Of some 83,000 tested, about 20% had one in any assay.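 Assay: single dose, 48 h. Readout: percent growth (0 = no net growth; negative = cell death). Active: <10.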 Values without a mark were called inactive. Calls of active or inactive are those of the source.

For the molecule `CC(=O)OCC1OC(OC2=C(CC=C(C)C)C(=O)c3ccccc3C2=O)C(OC(C)=O)C(OC(C)=O)C1OC(C)=O` (centres undefined), the growth in the test on NCI-H23 lung was 23.3%; in the test with NCI-H226 lung, 57.1%; with NCI-H322M lung it was 77.5%; in the test on HOP-62 NSCLC, 94.5%; in the test on NCI-H460 lung, 34.6%; in the test with HOP-92 NSCLC it was -3.11% (active). The growth in the test on NCI-H522 lung was 22.3%; with A549/ATCC NSCLC, 79.5%; with 786-0 renal it was 88.9%; with COLO 205 colon, 66%; in the test with DU-145 prostate it was 57.1%; in the test with K-562 leukemia, -47.4% (active). Besides, the growth is -36.2% (active) with MALME-3M melanoma; 6.41% (active) with MDA-MB-231 breast; 61.1% with RXF 393 renal; 22.7% in the test on SF-268 CNS; 63.4% with SF-295 CNS; 20.6% in the test on UACC-257 melanoma. Further, the growth with M14 melanoma was 46.8%.
Regarding `Cc1cc2nc(CC(=O)c3ccccc3)c(=O)[nH]c2cc1C`, the growth with NCI-H23 lung was 84%; in the test with NCI-H226 lung it was 87%; in the test with NCI-H322M lung, 98.7%; with HOP-62 NSCLC, 96.2%; in the test with NCI-H460 lung, 97.9%; in the test with HOP-92 NSCLC, 88.5%. Further, the growth with NCI-H522 lung is 81.2%; with A549/ATCC NSCLC, 105%; in the test with 786-0 renal, 98.3%; with COLO 205 colon it was 114%; in the test on DU-145 prostate, 112%; with K-562 leukemia it was 90.1%. The growth in the test with MALME-3M melanoma is 101%; in the test with RXF 393 renal, 101%; with SF-268 CNS it was 108%; in the test with SF-295 CNS it was 89.8%; in the test with SF-539 CNS, 95.6%; with UACC-257 melanoma, 106%. The growth in the test on M14 melanoma is 87.2%.
On to `CC(C)=C(NC(=O)c1ccccc1)C(=O)O`, for which the growth was 107% in the test on NCI-H23 lung; 103% in the test on NCI-H226 lung; 104% with NCI-H322M lung; 115% in the test with HOP-62 NSCLC; 111% in the test with NCI-H460 lung; 84.5% in the test on HOP-92 NSCLC. For the same molecule, the growth is 92.3% in the test on NCI-H522 lung; 105% in the test on A549/ATCC NSCLC; 112% in the test with 786-0 renal; 112% in the test on COLO 205 colon; 106% with DU-145 prostate; 102% in the test with K-562 leukemia. In addition, the growth in the test with MALME-3M melanoma was 99%; with RXF 393 renal, 103%; in the test on SF-268 CNS it was 96.1%; with SF-295 CNS, 116%; with SF-539 CNS, 110%; with UACC-257 melanoma, 97.5%. Also, the growth with M14 melanoma is 108%.
Take `CC1(C)N=C(N)N=C(N)N1c1cccc(Br)c1`: the growth with NCI-H23 lung is 20.8%; with NCI-H226 lung, 58.8%; in the test on NCI-H322M lung, 46.9%; in the test on HOP-62 NSCLC it was 15.4%; in the test with NCI-H460 lung, 18.2%; with HOP-92 NSCLC, 83%. Besides, the growth was 52.5% in the test with NCI-H522 lung; 30.6% in the test with A549/ATCC NSCLC; 10.3% in the test with 786-0 renal; 53.4% in the test on DU-145 prostate; 23.2% in the test on K-562 leukemia; 68.9% with MALME-3M melanoma. Moreover, the growth was 77.6% with MDA-MB-231 breast; 66.8% in the test with RXF 393 renal; 37.2% in the test with SF-268 CNS; -8.36% (active) in the test with SF-295 CNS; 16.2% in the test with SF-539 CNS; 56% with UACC-257 melanoma.
With `Nc1ccc(C(=O)c2ccc(N)c(Br)c2)cc1Br`, the growth is 44.4% in the test with NCI-H23 lung; 65.3% with NCI-H226 lung; 65.5% in the test with NCI-H322M lung; 29.5% in the test with HOP-62 NSCLC; -0.543% (active) in the test on NCI-H460 lung; 34.7% in the test on HOP-92 NSCLC. For the same molecule, the growth in the test on NCI-H522 lung was -36.1% (active); in the test on A549/ATCC NSCLC it was 17.9%; with 786-0 renal, 34%; in the test on COLO 205 colon it was -30.6% (active); in the test with K-562 leukemia it was 15.7%; with MALME-3M melanoma, 78.8%. Besides, the growth in the test with MDA-MB-231 breast was 24.8%; in the test with RXF 393 renal, -17.4% (active); with SF-295 CNS it was 17.6%; in the test on SF-539 CNS, -11.2% (active); in the test with UACC-257 melanoma, 67.1%.
Consider `COc1cc(OC)c2ccc(=O)oc2c1`, for which the growth is 101% in the test with NCI-H23 lung; 114% with NCI-H226 lung; 107% in the test on NCI-H322M lung; 101% in the test with HOP-62 NSCLC; 104% in the test on NCI-H460 lung; 98.3% in the test with HOP-92 NSCLC. Further, the growth with NCI-H522 lung was 116%; with A549/ATCC NSCLC it was 97%; in the test with 786-0 renal, 105%; in the test with COLO 205 colon, 107%; in the test on DU-145 prostate it was 102%; with MALME-3M melanoma, 136%. Besides, the growth with MDA-MB-231 breast is 93.4%; with RXF 393 renal, 123%; with SF-268 CNS it was 102%; in the test with SF-295 CNS, 100%; in the test with SF-539 CNS it was 106%; with UACC-257 melanoma, 98.1%. The growth in the test with M14 melanoma is 115%.
Take `Nc1ccccc1C(=O)Nc1ccc(Cl)cc1Cl`: the growth was 92.6% with NCI-H23 lung; 96.1% in the test with NCI-H226 lung; 106% in the test with NCI-H322M lung; 86.6% in the test on HOP-62 NSCLC; 104% in the test on NCI-H460 lung; 67.2% in the test on HOP-92 NSCLC. Besides, the growth is 78.5% in the test on NCI-H522 lung; 102% with A549/ATCC NSCLC; 107% in the test with 786-0 renal; 106% in the test on DU-145 prostate; 84.4% in the test with MDA-MB-231 breast; 83.7% with RXF 393 renal. Also, the growth in the test with SF-268 CNS is 101%; in the test on SF-539 CNS, 94.4%; in the test on UACC-257 melanoma it was 86.5%; in the test with M14 melanoma, 94.7%.
On to `OCCN(CCO)C(=S)S`, for which the growth in the test with NCI-H23 lung was 102%; in the test with NCI-H226 lung, 103%; in the test with NCI-H322M lung it was 103%; in the test on HOP-62 NSCLC, 108%; in the test with NCI-H460 lung it was 112%; with HOP-92 NSCLC, 109%. The growth was 101% in the test with NCI-H522 lung; 94% in the test with A549/ATCC NSCLC; 101% with 786-0 renal; 114% with COLO 205 colon; 111% with DU-145 prostate; 111% in the test with K-562 leukemia. Besides, the growth is 95.1% in the test with MALME-3M melanoma; 113% in the test on RXF 393 renal; 101% in the test on SF-295 CNS; 106% in the test with SF-539 CNS; 79.6% in the test on UACC-257 melanoma; 108% with M14 melanoma.
With `CC(C)=NNc1ccc([N+](=O)[O-])cc1[N+](=O)[O-]`, the growth is 95.5% in the test on NCI-H23 lung; 98.3% with NCI-H226 lung; 87.9% in the test on NCI-H322M lung; 87.9% in the test with HOP-62 NSCLC; 88.1% in the test with NCI-H460 lung; 80.2% in the test with HOP-92 NSCLC. Moreover, the growth was 82.1% in the test on NCI-H522 lung; 83.2% in the test on A549/ATCC NSCLC; 93.8% with 786-0 renal; 89.8% in the test with DU-145 prostate; 60.2% in the test with K-562 leukemia; 159% in the test with MALME-3M melanoma. Besides, the growth in the test with MDA-MB-231 breast is 82.4%; in the test on RXF 393 renal, 109%; in the test with SF-268 CNS, 85.1%; in the test on SF-295 CNS it was 69.8%; with SF-539 CNS, 95.6%; in the test with UACC-257 melanoma, 101%. Further, the growth with M14 melanoma is 74.3%.
